Data taken from PubChem BioAssay.
The source made the active and inactive calls.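 How the source made its calls, unless noted: active means fluorescence slope higher than the sample average by over 3 SD (cut at about -0.22 in these data, passing the limit was not always enough); inactive means the rest.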

Columns and labels:
[1] = inhibitors of TNFa-induced NFkB p65 translocation, primary screen, imaging, HUVEC, MLSMR starter and 10KST1 sets (AID 438;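 active means inhibition above 20% together with a positive visual image hit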;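 further: compound added about 3h40 before a 20 min TNFalpha stimulation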;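 on inhibition: signal is the nuclear over cytoplasmic p65 intensity ratio per well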); details: HUVEC TNFa-induced p65 nuclear translocation; cell count: measured here: nuclei count (cytotoxicity indicator), at 2.08 µM; inhibition: at 2 µM, stronger effect = higher value, 0% TNFa-plus-vehicle, 100% no-TNFa wells
[2] = inhibitors of mutant huntingtin aggregation, primary screen, imaging, exon1htt(103Q)mCFP cells, high-content imaging (AID 483;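 active means visual image review flags a hit and inhibition of aggregation exceeds 20%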;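 further: compound exposure lasted 3 days before fixation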;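 on nuclei count: percent of the per-plate median nuclei count of sample wells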); details: exon1htt(103Q)mCFP cell line, aggregate imaging, at 2 µM; inhibition of aggregation: stronger effect = higher value; nuclei count: measured here: cell count, toxicity
[3] = inhibitors of E-selectin induction by TNFa, primary screen, imaging, HUVEC, immunofluorescence, MLSMR starter and 10KST1 sets (AID 487;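 active means visually confirmed hit in the image check and inhibition above 20%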;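 on inhibition: signal is fraction of cell area covered by stained E-selectin grains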;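 on nuclei count: 100% = median nuclei count of all wells on the same plate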); details: HUVEC TNFalpha-induced E-selectin immunofluorescence imaging, at 2 µM; inhibition: stronger effect = higher value; nuclei count: measured here: cell number, toxicity
[4] = molecular target: Voltage-gated potassium channel subunit beta-2 (Rattus norvegicus) (UniProt P62483); experiment: KvBeta enzyme negative modulators, primary screen, biochemical, NADPH fluorescence (AID 622); details: recombinant KvBeta, 4-cyanobenzaldehyde reduction, at 10 µM, stronger effect = higher value;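 further: slope of raw intensity against log time taken from 70 to 1610 s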
Chain of Voltage-gated potassium channel subunit beta-2 (Rattus norvegicus) (P62483 whole entry, looked up): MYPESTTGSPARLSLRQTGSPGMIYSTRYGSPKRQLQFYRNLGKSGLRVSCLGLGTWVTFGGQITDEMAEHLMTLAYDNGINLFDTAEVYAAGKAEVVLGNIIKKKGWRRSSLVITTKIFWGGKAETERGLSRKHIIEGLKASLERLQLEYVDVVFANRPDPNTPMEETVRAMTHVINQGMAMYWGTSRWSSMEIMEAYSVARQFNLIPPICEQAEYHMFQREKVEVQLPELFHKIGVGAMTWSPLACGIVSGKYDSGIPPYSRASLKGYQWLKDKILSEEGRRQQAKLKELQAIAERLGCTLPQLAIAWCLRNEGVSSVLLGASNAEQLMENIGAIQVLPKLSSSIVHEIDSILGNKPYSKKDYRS

[5] = molecular target: Voltage-gated potassium channel subunit beta-2 (Rattus norvegicus) (UniProt P62483); experiment: KvBeta positive modulators, primary screen, biochemical, NADPH fluorescence (AID 623;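 active means NADPH fluorescence slope more negative than the mean of all samples by about 3 SD, 99.7% confidence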;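 further: fluorescence intensity change per second fitted from 20 to 320 s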); details: Recombinant KvBeta, NADPH fluorescence decrease slope, 10 min; at 10 µM; stronger effect = lower value
[6] = molecular target: Alpha-2C adrenergic receptor (Homo sapiens) (UniProt P18825); experiment: modulators of alpha2C/GIRK thallium flux, primary screen, cell-based, HEK293 alpha2C/GIRK1/2 (AID 624;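 active means fluorescence slope after compound addition differing from the mean of all screened samples at 99.7% confidence, in either direction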;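 further: slope of fluorescence ratio to pre-addition baseline per second over 15 to 24 s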); details: thallium flux BTC fluorescence, at 10 µM, actives lie on both sides
Chain of Alpha-2C adrenergic receptor (Homo sapiens) (P18825 whole entry, looked up): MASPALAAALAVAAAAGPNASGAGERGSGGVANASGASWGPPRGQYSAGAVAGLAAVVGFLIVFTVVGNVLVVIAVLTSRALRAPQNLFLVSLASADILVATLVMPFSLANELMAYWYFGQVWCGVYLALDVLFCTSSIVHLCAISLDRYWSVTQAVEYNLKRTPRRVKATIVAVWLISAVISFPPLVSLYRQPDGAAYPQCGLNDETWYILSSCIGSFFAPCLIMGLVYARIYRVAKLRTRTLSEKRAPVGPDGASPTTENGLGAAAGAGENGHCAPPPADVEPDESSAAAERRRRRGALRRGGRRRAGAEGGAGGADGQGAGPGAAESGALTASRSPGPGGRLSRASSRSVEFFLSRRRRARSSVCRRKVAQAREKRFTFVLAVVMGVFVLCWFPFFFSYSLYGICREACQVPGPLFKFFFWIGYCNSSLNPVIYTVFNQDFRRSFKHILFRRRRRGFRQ

[7] = inhibitors of Sendai virus-induced IRF3 signaling, primary screen, TLR/RLR signaling modifier project, cell-based, Sendai virus stimulus, luciferase, 10K MLSCN set (AID 602276;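 active means inhibition at or above 50% at 10 µM; inactive means inhibition below 50%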;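 further: firefly luciferase from ISG56 promoter only with Renilla not read in this screen; 0% = Sendai virus plus DMSO and 100% = medium plus DMSO without virus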); details: HEK293 RL24 IRF3 luciferase reporter, at 10 µM, stronger effect = higher value
[8] = inhibitors of poly I:C-induced TLR3 signaling, primary screen, cell-based, poly I:C stimulus, luciferase, 10K MLSCN set (AID 602277;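 active means inhibition of the reporter signal at or above 50%; inactive means inhibition below 50%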); details: HEK293-TLR3 RL24 IRF3 luciferase reporter, at 10 µM, stronger effect = higher value

Row | Compound | cell count [1] | inhibition [1] | inhibition of aggregation [2] | nuclei count [2] [%] | inhibition [3] | nuclei count [3] [%] | fluorescence slope [4] | NADPH fluorescence slope [5] | slope [6] | inhibition [7] | inhibition [8]
1 | COc1cc2cc(C(c3nnnn3C3CCCC3)N(C)C3CCCCC3)c(=O)[nH]c2cc1OC (stereo unspecified) | 537 | -13.2% (inactive) | -34.3% (inactive) | 100 | -15.9% (inactive) | 108 | -0.465 (inactive) | -2e-05 (inactive) | 0.007 (inactive) | 12.4% (inactive) | 22% (inactive)
2 | O=C(Nc1cnn(C23CC4CC(CC(C4)C2)C3)c1)c1cnn2c(C(F)(F)F)cc(-c3ccco3)nc12 | 501 | -8.8% (inactive) | -4.4% (inactive) | 108 | -107% (inactive) | 121 | -0.498 (inactive) | -2.2e-05 (inactive) | 0.00429 (inactive) | 8.99% (inactive) | -44.9% (inactive)
3 | CCOC(=O)N1CCC(NC(=O)c2ccc(CS(=O)(=O)c3c(Cl)cccc3Cl)o2)CC1 | 608 | -3.7% (inactive) | 10.7% (inactive) | 94.3 | -44.1% (inactive) | 104 | -0.611 (inactive) | 2.7e-05 (inactive) | 0.00587 (inactive) | 16.5% (inactive) | 0.288% (inactive)
4 | O=C(NCC(c1cccnc1)N1CCN(c2ccc(F)cc2)CC1)c1ccc(F)cc1 (stereo unspecified) | 346 | 7.4% (inactive) | -9.9% (inactive) | 84 | -33.2% (inactive) | 96.5 | -0.596 (inactive) | -4.6e-05 (inactive) | 0.00545 (inactive) | 1.86% (inactive) | 6.23% (inactive)
5 | Cc1onc(-c2ccccc2)c1C(=O)Nc1sc2c(c1C(N)=O)CCC2 | 404 | 4.8% (inactive) | -0.6% (inactive) | 107 | – | 139 | -0.282 (inactive) | -1.9e-05 (inactive) | 0.00375 (inactive) | 8.08% (inactive) | -31.8% (inactive)
6 | O=C(Nc1ccccc1-c1ccccc1)NC1CCN(CC(=O)N2CCOCC2)CC1 | 537 | -39.8% (inactive) | -5% (inactive) | 113 | -63.8% (inactive) | 109 | -0.433 (inactive) | -7.3e-05 (inactive) | 0.00795 (inactive) | 9.32% (inactive) | 27.5% (inactive)
7 | Cc1ccc(Cn2nnc(C(=O)Nc3cccc(C)c3C)c2N)cc1 | 457 | 9.4% (inactive) | 1.7% (inactive) | 95.1 | – | 150 | -0.565 (inactive) | 2.2e-07 (inactive) | 0.00621 (inactive) | 6.59% (inactive) | 9.57% (inactive)
8 | O=C(O)CCc1ccc(-c2ccc(F)cc2)n1CC(=O)O | 411 | 7.9% (inactive) | 0.9% (inactive) | 97 | – | 142 | -0.462 (inactive) | -0.000309 (inactive) | 0.00527 (inactive) | 10.3% (inactive) | 19.7% (inactive)
9 | CCCS(=O)(=O)NCCc1cc2cc(C)c(C)cc2[nH]c1=O | 321 | -18.8% (inactive) | 4.2% (inactive) | 84.9 | -16.4% (inactive) | 106 | -0.587 (inactive) | -7.5e-05 (inactive) | 0.0056 (inactive) | 4.21% (inactive) | -4.55% (inactive)
10 | Cc1ccc2c(CC(=O)OCc3csc(C)n3)coc2c1 | 367 | 0.2% (inactive) | 7.3% (inactive) | 92.6 | – | 106 | -0.44 (inactive) | 2.3e-05 (inactive) | 0.00641 (inactive) | 6.62% (inactive) | 30% (inactive)
11 | Cn1c(-c2ccc(C(C)(C)C)cc2)n[nH]c1=S | 647 | -5.8% (inactive) | -4.8% (inactive) | 77.2 | 47.5% (inactive) | 79.7 | -0.46 (inactive) | -0.000112 (inactive) | 0.00619 (inactive) | -11.8% (inactive) | -25.2% (inactive)
12 | Cc1cc(NC(=O)c2ccccc2)ncc1NC(=O)c1ccco1 | 427 | 12.5% (inactive) | 11.4% (inactive) | 100 | – | 147 | -0.603 (inactive) | 2.5e-05 (inactive) | 0.00711 (inactive) | 7.79% (inactive) | -25.3% (inactive)
13 | COc1ccc(Br)cc1C1N2CC3(C)CN1CC(C)(C2)C3=O (stereo unspecified) | 435 | 5.6% (inactive) | 6.8% (inactive) | 96.9 | – | 148 | -0.389 (inactive) | -0.000152 (inactive) | 0.00688 (inactive) | -3.74% (inactive) | 10.3% (inactive)
14 | CN(Cc1ccccc1)S(=O)(=O)c1ccc(S(=O)(=O)N2CCN(CCC#N)CC2)cc1 | 687 | -6.9% (inactive) | -13.6% (inactive) | 111 | -50.4% (inactive) | 125 | -0.626 (inactive) | -2.8e-05 (inactive) | 0.00717 (inactive) | -12% (inactive) | 11.4% (inactive)
15 | Clc1cccc(Nc2c3c(nc4ncnn24)CCC3)c1 | 416 | 6% (inactive) | -33.4% (inactive) | 36 | – | 145 | -0.63 (inactive) | -2.2e-07 (inactive) | 0.00604 (inactive) | 14.9% (inactive) | 30.2% (inactive)
16 | O=C(O)c1cccc(NS(=O)(=O)c2ccc3nnn(O)c3c2)c1 | 435 | 10.6% (inactive) | -5.7% (inactive) | 108 | – | 152 | -0.403 (inactive) | -5.1e-06 (inactive) | 0.00611 (inactive) | 12.9% (inactive) | 18.7% (inactive)
17 | Cn1c(Cc2ccccc2)nnc1SCC(=O)N1CCOCC1 | 492 | -0.8% (inactive) | -33% (inactive) | 103 | -74.1% (inactive) | 123 | -0.276 (inactive) | -4.7e-05 (inactive) | 0.00541 (inactive) | 10.3% (inactive) | 13.5% (inactive)
18 | CNS(=O)(=O)c1cccc(C(=O)OCC(=O)c2cc(C)n(-c3ccc4c(c3)OCO4)c2C)c1 | 406 | 2.5% (inactive) | -7.6% (inactive) | 97.3 | – | 156 | -0.436 (inactive) | -4.7e-05 (inactive) | 0.0143 (active) | -1.89% (inactive) | 10.6% (inactive)
19 | CCOC(=O)Cc1cc(=O)n2[nH]c(C)c(-c3ccc(OC)cc3)c2n1 | 652 | -0.3% (inactive) | 19.2% (inactive) | 94 | 0.6% (inactive) | 102 | -0.301 (inactive) | 1.1e-05 (inactive) | 0.00404 (inactive) | 14.2% (inactive) | 22.5% (inactive)
20 | Cc1cc(-n2c(C)cc(C(=O)CSc3nc4ccccc4c(=O)n3Cc3ccco3)c2C)no1 | 288 | -8.6% (inactive) | 8.4% (inactive) | 95 | -104% (inactive) | 96.6 | -0.441 (inactive) | -2e-05 (inactive) | 0.00698 (inactive) | 8.08% (inactive) | -48.8% (inactive)
21 | CCCn1c(N)c(C(=O)CSc2nnc(Cc3ccccc3)o2)c(=O)n(C)c1=O | 412 | 1% (inactive) | 4.7% (inactive) | 99.8 | – | 150 | -0.556 (inactive) | 0.00012 (inactive) | 0.00683 (inactive) | 9.61% (inactive) | -3.84% (inactive)
22 | COC(=O)C1=C(C)C(c2cccs2)NC(=O)N1C (stereo unspecified) | 464 | 4.4% (inactive) | -0.4% (inactive) | 102 | – | 137 | -0.618 (inactive) | -2.3e-05 (inactive) | 0.0046 (inactive) | 15.4% (inactive) | 17.5% (inactive)
23 | CCOc1cc(C(=O)N(C)c2ccccc2)cc(OCC)c1OCC | 314 | 5.5% (inactive) | 17.8% (inactive) | 97.5 | 5.8% (inactive) | 86.2 | -0.368 (inactive) | -3.2e-05 (inactive) | 0.00526 (inactive) | 18.6% (inactive) | 32.8% (inactive)
24 | Cc1cc(C)n(-c2ccc(C(=O)Oc3ccc4c(c3)OCO4)cc2)n1 | 440 | 3.3% (inactive) | 17.6% (inactive) | 100 | – | 148 | -0.468 (inactive) | -2.1e-05 (inactive) | 0.00555 (inactive) | 7.51% (inactive) | 1.41% (inactive)
25 | CN(Cc1ccccc1)C(=O)c1ccc2c(c1)OCO2 | 414 | 10.6% (inactive) | -8.8% (inactive) | 108 | – | 156 | -0.595 (inactive) | -2e-05 (inactive) | 0.0038 (inactive) | 2.22% (inactive) | -20.3% (inactive)
26 | COC(=O)C(C)Sc1nc2c(c(=O)n1-c1ccccc1)SCC2 (stereo unspecified) | 330 | -1.4% (inactive) | -6.6% (inactive) | 113 | -51.5% (inactive) | 150 | -0.523 (inactive) | -7.6e-05 (inactive) | 0.00467 (inactive) | 7.35% (inactive) | 13.2% (inactive)
27 | O=c1[nH]cnc2c1nc(SCc1ccccc1)n2C1OC(CO)C(O)C1O (stereo unspecified) | 459 | 14.3% (inactive) | 10.4% (inactive) | 71.9 | -9.9% (inactive) | 110 | -0.597 (inactive) | 1.2e-06 (inactive) | 0.00624 (inactive) | 10.8% (inactive) | 24% (inactive)
28 | CC(C)CNc1oc(-c2ccc(F)cc2)nc1C#N | 696 | -2.9% (inactive) | -21% (inactive) | 108 | -41.9% (inactive) | 118 | -0.543 (inactive) | -5e-06 (inactive) | 0.00664 (inactive) | -4.19% (inactive) | 2.46% (inactive)
29 | CCn1c(SCC(=O)Nc2ccc(C(=O)OC)cc2)nnc1-c1cccs1 | 654 | 11.5% (inactive) | 24.6% (inactive) | 110 | 42.7% (inactive) | 106 | -0.379 (inactive) | -5.2e-05 (inactive) | 0.00499 (inactive) | 14.1% (inactive) | 12.6% (inactive)
